The supplement of paper PMC10338343
± gives the standard deviation.

test system: MILI (PIWIL2) piRISC loaded with L1MC piRNA (26 nt); assay: pre-steady-state target cleavage rate (min^-1); guide: L1MC piRNA 5'p-UAACUAAAUACUAUGCAAGCUGUAGG; MIWI and MILI are mouse PIWI proteins and EfPiwi is from a freshwater sponge; tags in brackets are library labels; higher = faster piRNA-guided slicing of the target; settings: auxiliary factor: 500 nM mouse GTSF1
Summary of the method: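 With or without 500 nM GTSF1 partner protein, 1 nM active affinity-purified piRISC carrying one synthetic guide was mixed with 0.1 nM transcribed, DNA-blocked target RNA library in HEPES–potassium acetate buffer at 33 °C for 0–8 or 0–960 min. Uncleaved targets were sequenced and normalised to depth and to weakly complementary targets, three trials were pooled, and k3 was capped at 0.0001 min^-1. The pre-steady-state cleavage rate came from a burst-and-steady-state fit.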

Row | Sequence | pre-steady-state target cleavage rate
1 | UCCUGGAUGAGCUUGCAUAGUAUAAUGUAA | 0.00667 ± 0.0048
2 | UCCUGGAACUGCUUGCAUAGUAUUUUCAAA | 0.0118 ± 0.0046
3 | UCCUGGAUGUCGAACCAUAGUAUUUAGUUUA | 0.00592 ± 0.0031
4 | UCCUGGAUGUCGAACGUAAGUAAUUAGAUA | < 0.0001
5 | UCCUGGAUGAGCUUCGAUAGUAUUUAGUUA | 0.108 ± 0.013
6 | UCCUGGAUGAGCUACCAUAGUAUUUAGUAA | 0.1 ± 0.018
7 | UCCUGGAUGUCGAAGCAUAAUAUUUAGUUA | 0.0097 ± 0.0039
8 | UCCUGGAUGUGCUUGCUUAGUAUUUACUUA | 0.0644 ± 0.015
9 | UCCUGGUACAGCUUGCAUAGUAAAUUCAAA | 0.0147 ± 0.0074
10 | UCCUGGUACAGCUUGCAUAGUAAUUACUUA | 0.00729 ± 0.0052
11 | UCCUGGAUGAGCUUGCAUAGUAAUUAGAAA | 0.00737 ± 0.0053
12 | UCCUGGAUGUCCUUCCAUAGUAUUUAGUAA | 0.0112 ± 0.0045
13 | UCCUGGUACAGCUACGAUAGUAUUUAGUAA | 0.183 ± 0.034
14 | UCCUCCUUGUGCUUGCAUAGUAUUUUCAAA | 0.0192 ± 0.0073
15 | UCCUCCUAGUGCUUGCAUAGUAUUUUCAAA | 0.0158 ± 0.0057
16 | UCCUGGAUGUCGAACGUAUCUAUAAUGUUA | < 0.0001
17 | UCCUGGAUGAGCUACGAUAGUAUUUAGUUA | 0.00662 ± 0.0035
18 | UCCUGGAUGUCGAAGCAUAGUAUAAAGUUA | 0.0127 ± 0.0053
19 | UCCUGGAUGUCCUUGCAUACUAUUAAGUUA | 0.0099 ± 0.0049
20 | UCCUGGAUGUGGUUGCAUAGUAUUUACUUA | 0.00985 ± 0.0096
21 | UCCUGGAACUCGUUGCAUAGUAUUUAGAAA | 0.136 ± 0.021
22 | UCCUGGAUCAGCUUGCUAAGUAUUUUCAAA | 0.00483 ± 0.0036
23 | UCCUGGAUCAGCUUGCUAAGUAUUUAGAAA | 0.0172 ± 0.006
24 | UCCUGGAUGUGCUUGCAUUGUAUUUAGAUA | 0.0503 ± 0.009
